# Test results from PubChem BioAssay (Tox21).
# Results filed as inconclusive are left out. A number with no mark means an inactive call. Calls come from the whole dose curve; as a rule, active = well fitted cell-killing curve with a large enough effect in the repeat runs; inconclusive = weak or mixed curves, or effect the other way; inactive = no such curve, though single readings can be large or run the other way.
# Assay: qHTS assay to identify small molecule antagonists of the progesterone receptor (PR) signaling pathway - cell viability counter screen (AID 1346798); note: nearly all actives have a fitted effect of over 50% in size
# Settings: PR-UAS-bla HEK293T viability, CellTiter-Glo luminescence, 16 h; series mostly up to 92.4 µM; activity change, negative = cytotoxicity: at the top concentration
# Description: National Center for Advancing Translational Sciences [NCATS]
# NIH Chemical Genomics Center [NCGC]
# U.S. Environmental Protection Agency [EPA]
# National Institutes of Environmental Health Sciences [NIEHS]
# National Toxicology Program [NTP]
# U.S. Food and Drug Administration [FDA]
# Progesterone receptor (PR), a nuclear hormone receptor, plays an important role in development, metabolic homeostasis and reproduction. It is activated by the steroid hormone progesterone. Endocrine disrupting chemicals (EDCs) and their interactions with steroid hormone receptors like PR causes disruption of normal endocrine function. To identify the compounds that inhibit PR signaling, a PR-UAS-bla GripTite cell line i.e. PR-UAS-bla HEK293T (Invitrogen, Carlsbad, CA, USA) containing a beta-lactamase reporter gene under the control of an UAS response element was used to screen Tox21 10K compound library. The cytotoxicity of the Tox21 compound library against the PR-bla cell line was tested in parallel by measuring the cell viability using CellTiter-Glo assay in the same wells.
# Tox21 Assay Protocol Summary:
# PR-UAS-bla HEK293T cells were dispensed at 3,000 cells/4 uL of assay medium containing 2% charcoal stripped FBS per well into black wall/clear-bottom 1536-well plates using a Multidrop Combi (ThermoFisher Scientific, Waltham, MA) dispenser. After the assay plates were incubated at a 37C and 5% CO2 for 4 hr, 23 nL of compounds dissolved in DMSO, positive controls or DMSO only was transferred to the assay plate by a Pintool station (Kalypsys, San Diego, CA), followed by addition of 1 uL of R5020 in assay medium using a Flying Reagent Dispenser (FRD, Aurora Discovery, San Diego, CA). The plates were incubated at 37C and 5% CO2 for 16 hr. Then 1 uL of LiveBLAzer B/G FRET substrate was added using a Flying Reagent Dispenser, the plates were incubated at room temperature for 2 hours, and fluorescence intensity was measured by an Envision plate reader (PerkinElmer, Shelton, CT). For cell viability readout that measures cytotoxicity, 4 uL/well of CellTiter-Glo reagent was added into the assay plates using a FRD. After 30 min incubation at room temperature, the luminescence intensity in the plates was measured using a ViewLux (PerkinElmer) plate reader.
# % is set by controls: 0 for no effect and ±100 for the full control effect.
row,Compound,"activity change, negative = cytotoxicity"
1,CC(CC(=O)Cl)CC(C)(C)C (stereo not given),13%
2,CCCCCCCCCCCBr,-12.9% [at 42.5 µM]
3,CC(O)CCCCn1c(=O)c2c(ncn2C)n(C)c1=O (stereo not given),6.55% [at 42.5 µM]
4,CCCCN=C(N)N=C(N)N,1.79% [at 42.5 µM]
5,COC(=O)c1ccccc1Cl,-14.8%
6,Cc1ccc(O)c(C(=O)c2ccccc2)c1,-6.83%
7,O=Cc1ccccc1S(=O)(=O)O,0.438%
8,CSC(=O)c1cccc2nnsc12,10%
9,CC/C=C/CCCCCCCCCCOC(C)=O,-13.9%
10,COc1cc(OC)cc(OC)c1,1.77% [at 42.5 µM]
11,Cc1ccc2cccnc2c1,0.763%
12,COC(=O)C(c1ccccc1Cl)N1CCc2sccc2C1 (stereo not given),-23.1% [at 42.5 µM]
13,CCCCNCC,0.811%
14,N=C(N)N,-20.5% [at 42.5 µM]
15,N#Cc1ccccc1C#N,-8.7%
16,CCO/C=C1\N=C(c2ccccc2)OC1=O,-28%
17,CC(C)C(C)C,-0.775%
18,CC[C@@]1(c2ccccc2)NC(=O)N(C)C1=O,-2.84% [at 42.5 µM]
19,O=c1c(O)c(O)c1=O,-4.05%
20,COC(C)(C)CC(C)=O,-7.75%

row,Compound,"activity change, negative = cytotoxicity"
1,CNC(C)=O,16.3%
2,NNC(=O)OCc1ccccc1,-9.46%
3,CN(C)CCCN(C)C,5.2% [at 8.39 µM]
4,CCCCCCCCS(=O)(=O)O,-11.4%
5,CNCCc1ccccn1,-0.134% [at 42.5 µM]
6,C=CCN1CCc2nc(N)sc2CC1,10.9% [at 42.5 µM]
7,CCN1CCN(C(=O)N[C@@H](C(=O)N[C@@H]2C(=O)N3[C@@H]2SC(C)(C)[C@H]3C(=O)O)c2ccccc2)C(=O)C1=O,11.9% [at 42.5 µM]
8,N[C@H]1C(O)O[C@H](CO)[C@@H](O)[C@@H]1O (stereo not given in full),2.28% [at 42.5 µM]
9,CCCCCCCOC(C)=O,2.66%
10,Cc1nc2ccc(Cl)cc2[nH]1,-0.475%
11,CC/C=C\CCOC(=O)c1ccccc1,6.29%
12,O=C[C@@H](O)[C@H](O)[C@H](O)CO,16.2%
13,C/C=C(\C)C=O,5.29%
14,C=CC(C)(CCC=C(C)C)OC(=O)C(C)C (stereo not given),32.5%
15,CCC(C)(C)C,-1.51%
16,CCc1ncc(C)[nH]1,4.68%
17,COc1cc(C(=O)NC2CCCNC2)cc(OC)c1OC (stereo not given),5.72% [at 42.5 µM]
18,CCCCCCCC(=O)N(C)C,6.48%
19,CC(C)(O)CCCC1=CCC(C=O)CC1 (stereo not given),19.7%
20,Cc1cc(C)c(C)c(C)c1,8.4%
